# RT RNaseH block: blocks HIV-1 RNase H cleavage of RNA/DNA duplex. P04585. RT-RNase H RNA/DNA duplex cleavage, fluorescence. inhibition, % at 10 µM. 65,000 tested, 1.9% active. AID 565; in the data active = inhibition above about 50%
# RmlCD inh mix: inhibitors of RmlC and RmlD coupled enzymes. RmlC/RmlD coupled enzyme inhibition, 384-well mixture HTS. inhibition, % at 5.5 µM. 110,000 tested, 0.39% active. AID 1532; in the data active = inhibition above about 30%, passing the limit was not always enough
# * marks the source's active call; other numbers are inactive results; x = no result shown. Many of the other results were omitted from the sample, so hits are more common in it than they were.
SMILES,RT RNaseH block,RmlCD inh mix
Cc1cccc(C)c1NC(=O)C1CCCCN1C (stereo unspecified),2,-9
COc1cc(N)ccc1C(=O)O,x,-5
COc1ccccc1-c1c(C)oc2cc(OC(=O)c3ccco3)ccc2c1=O,-4,32*
COc1ccccc1NC(=O)C1=C(C)Nc2nnnn2C1c1cccc(C)c1 (stereo unspecified),0,-6
CC(=O)Nc1ccc(OCC(=O)NC(C)C(C)C)cc1 (stereo unspecified),x,7
CCOc1cc(C2CC(=O)NC(SCC)=C2C#N)ccc1O (stereo unspecified),-13,10
Cc1oc2c(O)c(O)ccc2c(=O)c1-c1ccccc1,70*,3
COc1ccc(CCC(=O)Nc2ccc(-c3noc(-c4ccc(OC)c(OC)c4)n3)cc2)cc1,61*,31
O=C(CSc1ccccn1)c1ccc(F)cc1,65*,-2
N#CCSc1nc2c(cc1C#N)CCCC2,-17,0
CCc1nnc(NC(=O)c2ccc(S(=O)(=O)N3CCCc4ccccc43)cc2)o1,x,2
COc1ccc2oc(=O)c(-c3nc4ccccc4o3)cc2c1,x,15
N#Cc1cc2c(nc1SCC(N)=O)CCCCC2,x,-8
NC(=O)c1c(-c2cccs2)csc1N,80*,3
COc1cc(/C=N/n2nnnc2N)ccc1O,8,-40
C1CCN=C(Nc2nc3c(s2)CCCC3)CC1,-3,4
CN1/C(=C/C(=O)c2cccs2)Sc2ccccc21,x,-15
CCOc1ccc(N(CC(=O)N2CCc3ccccc32)S(=O)(=O)c2c(C)noc2C)cc1,5,-5
Cc1ccc(C2CC(=O)N3CN(Cc4ccco4)CSC3=C2C#N)cc1 (stereo unspecified),26,72
CC(=O)OCC(=O)NCc1ccc2c(c1)OCO2,4,4
COc1ccc(N2Cc3ccccc3C2)cc1Cl,55*,6
O=c1c2cc(N3CCOCC3)ccc2[nH]c(=S)n1Cc1ccco1,55*,-49
Cn1c(=O)oc2cc(S(=O)(=O)N3CCN(c4ccc(F)cc4)CC3)ccc21,x,3
CC1(C)CC(=O)C2=C(C1)NC(=O)CC2c1cc(F)ccc1F (stereo unspecified),0,-9
Cc1nc(Nc2cccc(C(F)(F)F)c2)nc2c1C(=O)CC(C)C2 (stereo unspecified),51*,11
SMILES,RT RNaseH block,RmlCD inh mix
O=C(NCc1ccco1)c1sc(=S)n2c1[nH]c(=O)c1ccccc12,58*,16
N#CC1=C2SCN(Cc3ccco3)CN2C(=O)CC1c1ccc(Cl)cc1 (stereo unspecified),54*,5
C#CCOC(=O)C1C2C=CC(C2)C1C(=O)O (stereo unspecified),1,7
Cc1cc(C)c2c(n1)nn1c(NCCN3CCOCC3)cc(C)nc21,-12,58*
O=C(Nc1cc(N2CCOCC2)ncn1)Nc1cccc2ccccc12,-2,-3
CCOC(=O)c1sc(N(C)C)nc1-c1ccccc1,x,9
COc1cccc(NC(=O)CSc2nc3c(c(-c4ccco4)c2C#N)CCCC3)c1,58*,13
O=C(CN1CCN(C(=O)N2CCOCC2)CC1)Nc1ccc(Br)cc1,-4,11
c1c2c(cc3sc(N4CCCCC4)nc13)OCO2,9,x
COc1ccc(CNC(=O)CCCCCn2c(SCC#N)nc3cc4c(cc3c2=O)OCO4)cc1,57*,6
O=C(COC(=O)C1COc2ccccc2O1)NC(=O)Nc1ccc2c(c1)OCCO2 (stereo unspecified),51*,-2
O=C(c1ccc(Cl)c(S(=O)(=O)NCc2ccccc2)c1)N1CCN(c2ccccn2)CC1,x,-15
N#CC1=C(N)N2C(=C(C#N)C1c1ccccc1)Sc1ccccc12 (stereo unspecified),2,-8
CC(C)(C#N)Nc1ccccc1,-8,-11
Cc1ccc(NCN2C(=O)C3CC=C(Cl)CC3C2=O)cc1 (stereo unspecified),x,3
COc1cc(C(=O)Nc2sc3c(c2C(=O)NCc2ccco2)CCCC3)cc(OC)c1OC,x,-13
CCOC(=O)c1sc(=S)n(-c2ccc(Cl)cc2)c1C,x,5
CCOC(=O)Cn1c(=O)oc2cc(S(=O)(=O)Nc3ccc(N(CC)CC)cc3C)ccc21,50*,6
Cc1cc(C)nc(SC2=CS(=O)(=O)c3ccccc32)n1,-19,-14
O=C(OCC(=O)N1CCN(C(=O)c2ccco2)CC1)c1cc(-c2ccc(Cl)c(Cl)c2Cl)nc2ccccc12,x,-33
CCCCCCn1c(=O)c(C(=O)Nc2ccncc2)c(O)c2ccccc21,69*,x
COc1ccc(-c2cc(C(=O)N3CCN(c4ccccc4)CC3)no2)cc1OC,x,-23
CCc1c(C)sc(NC(=O)c2cc(C)on2)c1C#N,-3,-13
Cc1c(OCc2ccccc2)cccc1OCc1ccccc1,x,-12
Cc1ccc(NC(=O)C2(c3ccccc3)CCCC2)nc1,x,-16

# Source: PubChem BioAssay (several laboratories)
